The list shows a part of the results. A number with no mark means an inactive call. Calls of active or inactive are those of the source. No stated cut-off is given here; in the data, active means activation above about 18%; inactive means the rest.
Assay: OPRM1-OPRD1 heterodimerization promoters, counter-screen for HTR5A agonist project, cell-based, luminescence (AID 504913)
Conditions: U2OS counter-screen cells, complementation luminescence, 3 h; at 9.3 µM; hits give high values

Compound | activation
CCn1nc(C(=O)OCC(=O)N2c3ccccc3CC2C)c2ccccc2c1=O (centres undefined) | 1.02%
Cc1c(C(=O)OCC(=O)N(CCC#N)c2ccccc2)oc2c1ccc1ccccc12 | 1.04%
COc1ccc(-c2ocnc2C(=O)Nc2ccc3c(c2)CCC3)cc1 | -2.69%
Cc1oc2c(F)c(F)c(F)c(F)c2c1S(=O)(=O)Nc1cccc(C(F)(F)F)c1 | -0.99%
CC1CCN(S(=O)(=O)c2nnc(NC(=O)COc3ccccc3F)s2)CC1 | 3.72%
CC(C)OC(=O)c1c(NC(=O)c2ccco2)sc2c1CCCC2 | 4.46%
O=C(CNCc1ccco1)Nc1cc(S(=O)(=O)N2CCOCC2)ccc1N1CCCC1 | 3.16%
c1ccc(-n2nc3ccccc3n2)cc1 | 2.66%
CN(c1ccccc1)S(=O)(=O)c1cc(C(=O)N2CCN(c3ncccn3)CC2)ccc1Cl | -0.79%
CC(NC(=O)c1cc(-c2ccccc2)on1)c1ccccc1 (centres undefined) | 40.1% (active)
COc1cc2c(-c3ccc4c(c3)OCO4)c(-c3ccsc3)oc(=O)c2cc1OC | -2.61%
CCOc1ccc(NC(=O)Nc2cc(C)on2)cc1 | 0.12%
COC(=O)c1cc(C(=O)OCC(=O)Nc2cc(C)on2)cc([N+](=O)[O-])c1 | 1.24%
Cc1cccc2sc(N(CCCN(C)C)C(=O)CCS(=O)(=O)c3ccccc3)nc12 | 0.46%
CNC(=S)N/N=C/c1ccc(OCc2ccccc2)c(Br)c1 | -1.02%
CNc1nnc(-c2ccco2)s1 | 4.29%
CC(=O)N1CCN(c2ccccc2NC(=S)NC(=O)c2cc3ccccc3o2)CC1 | 0.56%
COc1ccc(C(=O)O/N=C(\N)Cc2ccc(Cl)cc2Cl)cc1OC | 9.9%
COc1ccc(S(=O)(=O)N2CCN(CC(=O)N3c4ccccc4CC3C)CC2)cc1OC (centres undefined) | 4.47%
Cc1ccccc1CN1CCN(CC(=O)NCc2ccccn2)C1=O | 0.64%
CC(=O)COc1ccc2c(-c3ccccc3)cc(=O)oc2c1 | 63.2% (active)
CCCN(CCc1ccccc1)C1CCc2c(O)cccc2C1 (centres undefined) | 11.3%
Cc1ccc(CN2CCN(Cc3ccc(OCCO)cc3)CC2CCO)o1 (centres undefined) | -0.37%
CC(C)CC(=O)N/C(N)=N/c1nc2ccccc2s1 | 5.76%

— PubChem BioAssay AID504913 (The Scripps Research Institute Molecular Screening Center, 2011)
